# Several values for one entry are separate records, joined by “and”; a condition that tells them apart may be missing. Identical values can stand only once. Activity calls are given as the source filed them. Unless noted, no stated cut-off is given here; in the data, active means inhibition above about 30%; inactive means the rest.
# Assays:
# [1] = target: Nuclear receptor coactivator 3 (Homo sapiens) (UniProt Q9Y6Q9); assay: NCOA3 GAL4-fusion reporter inhibition – cell-based, luminescence, quadruplicate, confirmation (AID 588792;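 active means mean inhibition over 43.08%, the solvent-only control mean plus 3 SD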;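 further: 0% = DMSO treated cells and 100% = gossypol at 36 µM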); conditions: HEK293 GAL4-SRC3 luciferase reporter, at 3.6 µM, hits give high values
# Nuclear receptor coactivator 3 (Homo sapiens), sequence (Q9Y6Q9 whole entry, looked up, the tested form may be a part): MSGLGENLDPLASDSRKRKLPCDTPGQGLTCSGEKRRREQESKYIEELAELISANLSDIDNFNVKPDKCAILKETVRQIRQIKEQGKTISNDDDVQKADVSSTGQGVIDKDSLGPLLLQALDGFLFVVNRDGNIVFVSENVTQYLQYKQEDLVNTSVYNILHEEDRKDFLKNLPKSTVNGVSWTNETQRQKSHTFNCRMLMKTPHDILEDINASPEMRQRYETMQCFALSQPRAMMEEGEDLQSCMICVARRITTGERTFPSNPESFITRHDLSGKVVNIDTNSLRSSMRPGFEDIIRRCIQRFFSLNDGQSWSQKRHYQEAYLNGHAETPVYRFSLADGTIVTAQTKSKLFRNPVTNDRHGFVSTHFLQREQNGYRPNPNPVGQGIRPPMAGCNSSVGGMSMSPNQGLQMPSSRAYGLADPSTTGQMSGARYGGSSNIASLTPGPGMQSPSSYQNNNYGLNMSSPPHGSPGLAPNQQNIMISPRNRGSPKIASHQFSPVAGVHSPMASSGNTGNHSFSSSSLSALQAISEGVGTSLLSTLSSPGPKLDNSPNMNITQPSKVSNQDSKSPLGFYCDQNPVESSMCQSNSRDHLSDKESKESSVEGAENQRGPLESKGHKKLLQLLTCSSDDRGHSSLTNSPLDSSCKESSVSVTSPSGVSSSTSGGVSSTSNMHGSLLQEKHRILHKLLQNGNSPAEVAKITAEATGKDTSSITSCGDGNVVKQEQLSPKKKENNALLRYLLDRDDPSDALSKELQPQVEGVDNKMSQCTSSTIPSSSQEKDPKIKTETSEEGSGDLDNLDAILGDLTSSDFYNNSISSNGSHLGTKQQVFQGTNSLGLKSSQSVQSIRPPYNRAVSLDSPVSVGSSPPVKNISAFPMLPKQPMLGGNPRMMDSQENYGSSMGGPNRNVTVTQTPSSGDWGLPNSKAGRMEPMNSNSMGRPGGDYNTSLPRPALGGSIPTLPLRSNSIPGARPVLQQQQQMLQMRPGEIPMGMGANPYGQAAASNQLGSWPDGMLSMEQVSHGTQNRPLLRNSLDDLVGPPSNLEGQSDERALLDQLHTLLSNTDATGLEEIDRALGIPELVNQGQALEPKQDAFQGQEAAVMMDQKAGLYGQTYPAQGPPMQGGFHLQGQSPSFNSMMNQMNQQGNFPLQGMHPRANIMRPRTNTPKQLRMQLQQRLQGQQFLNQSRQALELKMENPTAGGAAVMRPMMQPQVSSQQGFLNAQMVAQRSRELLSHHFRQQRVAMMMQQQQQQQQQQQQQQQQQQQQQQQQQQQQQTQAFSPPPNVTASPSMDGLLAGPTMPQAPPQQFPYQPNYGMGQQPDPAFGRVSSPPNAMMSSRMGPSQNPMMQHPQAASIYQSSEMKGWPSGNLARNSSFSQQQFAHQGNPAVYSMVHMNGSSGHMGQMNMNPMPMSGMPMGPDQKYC
# [2] = test system: transactivating tegument protein VP16 (Human herpesvirus 1), Gal4-VP16 luciferase reporter; assay: repression of VP16-driven luciferase reporter – cell-based, luminescence, high throughput, counter-screen for SRC3 inhibitor project (AID 588794); conditions: mammalian cells, at 3.6 µM, hits give high values
# [3] = target: Nuclear receptor coactivator 1 (Homo sapiens) (UniProt Q15788); assay: NCOA1 GAL4-fusion reporter inhibition – cell-based, luminescence, quadruplicate, confirmation (AID 588820;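 active means mean inhibition above 46.68%, the untreated control wells mean plus 3 SD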;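 further: 0% = DMSO wells and 100% = gossypol 36 µM treated wells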); conditions: HEK293 GAL4-SRC1 luciferase reporter, at 3.6 µM, hits give high values
# Nuclear receptor coactivator 1 (Homo sapiens), sequence (Q15788 whole entry, looked up, the tested form may be a part): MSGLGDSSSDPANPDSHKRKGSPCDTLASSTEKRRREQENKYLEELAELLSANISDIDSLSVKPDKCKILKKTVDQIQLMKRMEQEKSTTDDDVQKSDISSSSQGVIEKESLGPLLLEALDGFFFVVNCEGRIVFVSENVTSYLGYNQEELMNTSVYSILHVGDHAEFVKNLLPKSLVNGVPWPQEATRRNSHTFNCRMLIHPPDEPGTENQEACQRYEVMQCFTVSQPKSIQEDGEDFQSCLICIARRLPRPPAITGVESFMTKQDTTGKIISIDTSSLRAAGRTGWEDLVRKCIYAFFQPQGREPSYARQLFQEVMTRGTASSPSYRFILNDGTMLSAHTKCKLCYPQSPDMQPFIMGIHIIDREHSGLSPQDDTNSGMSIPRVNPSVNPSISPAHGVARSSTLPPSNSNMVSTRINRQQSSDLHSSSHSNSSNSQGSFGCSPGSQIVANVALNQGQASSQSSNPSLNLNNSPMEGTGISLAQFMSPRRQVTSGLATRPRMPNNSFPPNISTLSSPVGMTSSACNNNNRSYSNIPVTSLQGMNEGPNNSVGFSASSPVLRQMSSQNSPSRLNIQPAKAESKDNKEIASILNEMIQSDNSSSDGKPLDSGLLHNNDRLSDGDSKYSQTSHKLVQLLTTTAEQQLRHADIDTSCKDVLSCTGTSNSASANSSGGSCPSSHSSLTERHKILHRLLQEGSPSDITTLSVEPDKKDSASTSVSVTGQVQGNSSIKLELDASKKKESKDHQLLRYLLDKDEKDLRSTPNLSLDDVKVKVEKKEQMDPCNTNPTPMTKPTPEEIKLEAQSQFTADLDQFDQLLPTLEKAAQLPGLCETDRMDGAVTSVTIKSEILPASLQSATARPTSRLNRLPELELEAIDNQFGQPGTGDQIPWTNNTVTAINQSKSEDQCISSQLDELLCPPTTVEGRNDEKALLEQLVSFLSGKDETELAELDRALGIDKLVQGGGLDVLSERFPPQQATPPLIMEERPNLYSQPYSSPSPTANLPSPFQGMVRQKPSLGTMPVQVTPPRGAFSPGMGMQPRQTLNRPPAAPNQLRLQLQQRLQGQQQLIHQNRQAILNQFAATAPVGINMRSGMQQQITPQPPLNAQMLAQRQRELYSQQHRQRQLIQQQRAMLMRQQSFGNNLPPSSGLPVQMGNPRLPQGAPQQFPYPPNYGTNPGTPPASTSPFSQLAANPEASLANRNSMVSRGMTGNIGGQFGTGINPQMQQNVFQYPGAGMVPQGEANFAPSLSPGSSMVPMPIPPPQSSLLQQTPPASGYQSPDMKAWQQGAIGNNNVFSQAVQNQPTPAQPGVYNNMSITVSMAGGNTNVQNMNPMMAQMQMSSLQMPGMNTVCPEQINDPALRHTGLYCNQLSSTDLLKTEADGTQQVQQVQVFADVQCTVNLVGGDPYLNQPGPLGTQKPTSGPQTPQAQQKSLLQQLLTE
# [4] = repression of VP16-driven luciferase reporter – cell-based, luminescence, high throughput, counter-screen for SRC1 inhibitor project (AID 588824; in the data active means inhibition above about 25%); conditions: cell-based VP16 transactivation luciferase luminescence; at 3.6 µM; hits give high values
# [5] = StAR promoter reporter inhibitors, counter-screen for LRH-1 inverse agonist project, cell-based, luminescence, high throughput (AID 651611; in the data active means inhibition above about 28%); conditions: StAR promoter luciferase reporter counterscreen, at 3.6 µM, hits give high values
# [6] = target: Nuclear receptor subfamily 5 group A member 2 (Homo sapiens) (UniProt O00482); assay: NR5A2 activity suppression in reporter cells – cell-based, luminescence, confirmation (AID 651613; in the data active means inhibition above about 42%;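 further: HEK293T cells co-transfected with LRH-1 and StAR promoter luciferase reporter; 0% = vehicle wells and 100% = parental cells lacking receptor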); conditions: cell-based LRH-1 luciferase reporter, inverse agonism; at 3.6 µM; hits give high values
# [7] = target: Steroidogenic factor 1 (Homo sapiens) (UniProt Q13285); assay: inverse agonism at SF1 nuclear receptor – cell-based, luminescence, high throughput, counter-screen for LRH-1 inverse agonist project (AID 651614; in the data active means inhibition above about 44%;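 further: cells cotransfected with StAR promoter reporter and SF1 expression vector; 0% = vehicle on cells with receptor and 100% = vehicle on cells lacking receptor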); conditions: cell-based SF1 luciferase reporter, at 3.6 µM, hits give high values
# Steroidogenic factor 1 (Homo sapiens), sequence (Q13285 whole entry, looked up, the tested form may be a part): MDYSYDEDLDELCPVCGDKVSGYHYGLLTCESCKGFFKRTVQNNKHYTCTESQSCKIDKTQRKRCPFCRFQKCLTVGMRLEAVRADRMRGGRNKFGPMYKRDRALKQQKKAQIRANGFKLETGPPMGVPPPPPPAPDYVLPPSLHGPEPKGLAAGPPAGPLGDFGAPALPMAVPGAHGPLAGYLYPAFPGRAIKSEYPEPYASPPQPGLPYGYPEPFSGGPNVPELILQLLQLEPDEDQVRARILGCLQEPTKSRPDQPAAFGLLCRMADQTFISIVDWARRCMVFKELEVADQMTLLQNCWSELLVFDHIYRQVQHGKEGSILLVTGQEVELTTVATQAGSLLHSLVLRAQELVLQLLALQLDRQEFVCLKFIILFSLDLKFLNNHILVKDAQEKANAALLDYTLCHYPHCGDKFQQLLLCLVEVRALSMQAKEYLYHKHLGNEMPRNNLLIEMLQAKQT
# [8] = compounds suppressing VP16-driven luciferase signal – cell-based, luminescence, high throughput, counter-screen for LRH-1 inverse agonist project (AID 651615; in the data active means inhibition above about 33%); conditions: Gal4-VP16 luciferase reporter cells, at 3.6 µM, hits give high values
# [9] = test system: transactivating tegument protein VP16 (Human herpesvirus 1); assay: compounds suppressing VP16-driven luciferase signal – cell-based, luminescence, single concentration, counter-screen for SRC2 inhibitor project (AID 652007; in the data active means inhibition above about 36%); conditions: cell-based VP16 transactivation luciferase reporter, at 8.9 µM, hits give high values
# [10] = target: Nuclear receptor coactivator 2 (Homo sapiens) (UniProt Q15596); assay: inhibition of GAL4-SRC2 driven luciferase expression – cell-based, luminescence, HEK293, triplicate, confirmation (AID 652008;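 active means mean inhibition above 46.5%, the solvent-only control mean plus 3 SD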;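 further: 0% = DMSO-treated cells and 100% = Gossypol at 36 µM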); conditions: HEK293 GAL4-SRC2 luciferase reporter, at 8.9 µM, hits give high values
# Nuclear receptor coactivator 2 (Homo sapiens), sequence (Q15596 whole entry, looked up, the tested form may be a part): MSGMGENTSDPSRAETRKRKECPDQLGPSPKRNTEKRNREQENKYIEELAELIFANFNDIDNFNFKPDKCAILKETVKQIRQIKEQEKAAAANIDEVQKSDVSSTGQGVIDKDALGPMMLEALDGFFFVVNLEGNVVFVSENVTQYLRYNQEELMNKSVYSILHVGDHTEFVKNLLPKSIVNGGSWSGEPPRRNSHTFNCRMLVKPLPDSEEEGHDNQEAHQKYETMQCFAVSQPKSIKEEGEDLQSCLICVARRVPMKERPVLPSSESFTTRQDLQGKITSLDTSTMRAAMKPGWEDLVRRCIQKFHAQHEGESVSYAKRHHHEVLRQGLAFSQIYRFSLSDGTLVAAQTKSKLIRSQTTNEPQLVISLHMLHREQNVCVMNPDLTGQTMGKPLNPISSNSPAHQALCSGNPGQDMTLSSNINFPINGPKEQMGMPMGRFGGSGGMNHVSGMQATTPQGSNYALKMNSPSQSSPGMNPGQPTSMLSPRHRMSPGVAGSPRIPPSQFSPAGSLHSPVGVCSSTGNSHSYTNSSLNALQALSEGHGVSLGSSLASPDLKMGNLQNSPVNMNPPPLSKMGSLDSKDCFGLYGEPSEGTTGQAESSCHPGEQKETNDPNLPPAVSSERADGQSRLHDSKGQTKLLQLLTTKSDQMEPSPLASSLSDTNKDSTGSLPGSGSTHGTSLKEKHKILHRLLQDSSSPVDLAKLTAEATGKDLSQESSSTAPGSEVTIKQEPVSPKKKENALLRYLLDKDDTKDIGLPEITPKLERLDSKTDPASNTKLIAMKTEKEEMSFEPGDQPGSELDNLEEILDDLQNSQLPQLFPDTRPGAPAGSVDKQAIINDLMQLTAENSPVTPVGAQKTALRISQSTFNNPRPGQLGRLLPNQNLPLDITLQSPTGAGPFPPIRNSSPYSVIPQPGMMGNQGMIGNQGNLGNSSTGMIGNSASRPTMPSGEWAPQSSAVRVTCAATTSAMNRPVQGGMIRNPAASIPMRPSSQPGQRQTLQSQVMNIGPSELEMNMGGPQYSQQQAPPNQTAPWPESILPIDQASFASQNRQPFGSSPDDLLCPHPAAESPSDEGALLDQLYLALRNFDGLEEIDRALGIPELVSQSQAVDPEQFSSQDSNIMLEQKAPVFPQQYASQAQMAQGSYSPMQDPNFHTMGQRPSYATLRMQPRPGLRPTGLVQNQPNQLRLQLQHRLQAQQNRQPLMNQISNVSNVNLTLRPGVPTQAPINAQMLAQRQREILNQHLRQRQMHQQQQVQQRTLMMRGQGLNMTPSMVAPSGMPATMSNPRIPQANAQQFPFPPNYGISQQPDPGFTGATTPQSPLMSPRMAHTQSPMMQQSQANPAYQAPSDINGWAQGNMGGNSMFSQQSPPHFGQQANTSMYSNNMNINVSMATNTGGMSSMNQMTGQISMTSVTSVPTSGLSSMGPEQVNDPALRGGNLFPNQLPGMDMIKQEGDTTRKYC
Structure (SMILES),inhibition [1],inhibition [2],inhibition [3],inhibition [4],inhibition [5],inhibition [6],inhibition [7],inhibition [8],inhibition [9],inhibition [10]
CC1CCC(C(C)C)C(OC(=O)Cn2c(-c3ccccc3)[n+](C)c3ccccc32)C1 (stereo not given),74.8% (active) and 54.2% (active),76.2% (active) and 68% (active),55.1% (active) and 49.6% (active),75.8% (active) and 65.7% (active),54% (active),108% (active),83.8% (active),94.5% (active),49.1% (active),30.4% (inactive)
CC(C)c1ccc(-n2c(-c3ccccc3)c[n+]3c2CCc2ccccc2-3)cc1,72.4% (active),84% (active),63.6% (active),84.4% (active),76.3% (active),108% (active),91.6% (active),90.1% (active),60.1% (active),71.4% (active)
C[C@@H](C(=O)Nc1ccc2c(c1)OCCO2)n1c(=O)[nH]c2ccccc2c1=O,34.5% (inactive),-0.03% (inactive),-4.84% (inactive),-17.6% (inactive),-11.4% (inactive),-28.3% (inactive),20.2% (inactive),-18.1% (inactive),3.58% (inactive),68.7% (active)
O=C(CCl)N(c1ccccc1)C1CCS(=O)(=O)C1 (stereo not given),55.4% (active),18% (inactive),22.3% (inactive),14% (inactive),50.6% (active),71.3% (active),65.1% (active),16.8% (inactive),40.7% (active),57.2% (active)
OCC1OC(n2ccc3c(NO)ncnc32)C(O)C1O (stereo not given),93.2% (active),88.2% (active),48.2% (active),87.4% (active),93.5% (active),108% (active),97% (active),96% (active),53.9% (active),51.5% (active)
O=C(OCCC12CC3CC(CC(C3)C1)C2)c1ccc(NCc2cc(O)ccc2O)cc1,88.1% (active),25.4% (inactive),11.1% (inactive),57.7% (active),72.6% (active),80.7% (active),75.3% (active),83.8% (active),97.1% (active),98.4% (active)
COC(=O)c1ccccc1-c1c2ccc(=N)cc-2oc2cc(N)ccc12,35% (inactive),55.2% (active),28.7% (inactive),48.3% (active),62.2% (active),109% (active),79.1% (active),88% (active),21.2% (inactive),3.71% (inactive)
COc1ccccc1C(=O)N(CCC1CCCN1C)c1nc2ccccc2s1 (stereo not given),38.7% (inactive),14.6% (inactive),-24.3% (inactive),-21.5% (inactive),-41.5% (inactive),-79.1% (inactive),-54.7% (inactive),-44.3% (inactive),11.8% (inactive),53.8% (active)
CN=c1scc(-c2ccccc2F)n1/N=C/c1ccc[nH]1,89% (active),86.5% (active),71.6% (active),75.6% (active),87.2% (active),70.1% (active),85.6% (active),78.1% (active),87.7% (active),96.1% (active)
CC(C)(C)NCC(=Cc1ccccc1)C(=O)c1ccccc1,50% (active),82.9% (active),-38.5% (inactive),87.5% (active),44.6% (active),84.1% (active),84.3% (active),89.1% (active),72.5% (active),71.1% (active)
CCOc1c(Br)cc(CNc2ccc3c(c2)OCCO3)cc1OC,14.5% (inactive),8.55% (inactive),-25.8% (inactive),9.33% (inactive),3.55% (inactive),3.36% (inactive),19.9% (inactive),26.2% (inactive),-28.8% (inactive),21.9% (inactive)
Oc1ccc(CCNc2ncnc3ccc(Cl)cc23)cc1,64.9% (active),61.6% (active),60.8% (active),62% (active),43.6% (active),70.5% (active),68.7% (active),78.6% (active),26.7% (inactive),65.6% (active)
Cc1cc(C(=O)COC(=O)C2=COCCO2)c(C)n1-c1ccccc1,32.9% (inactive),5.84% (inactive),-53.9% (inactive),-37.1% (inactive),23.9% (inactive),-86.4% (inactive),26.1% (inactive),-34.8% (inactive),68.8% (active),66.6% (active)
COc1cccc(N2CCN(c3ncnc4c3cnn4-c3ccc(C)cc3C)CC2)c1,88.3% (active),81.1% (active),54.6% (active),86.2% (active),83.2% (active),97.4% (active),89.8% (active),90.2% (active),81.1% (active),72.1% (active)
CC(=O)Nc1ccc(SCC(=O)c2cc(C)n(-c3ccccc3F)c2C)cc1,41% (inactive),9.76% (inactive),-10.3% (inactive),-5.83% (inactive),-29.9% (inactive),-14.4% (inactive),-11.8% (inactive),-26% (inactive),-6.67% (inactive),38% (inactive)
O=[N+]([O-])c1nn(-c2ccc3c(c2)OCCO3)n(O)c1=Nc1ccccc1,81% (active),-12.3% (inactive),70.5% (active),16.2% (inactive),68.9% (active),44.6% (active),66.5% (active),33.9% (active),35.2% (inactive),91.4% (active)
O=C1N(c2ccccc2)C[C@@H]2C[C@@H](c3cc4ccccc4o3)N3CCC[C@@]123,95.3% (active),96.3% (active),74.5% (active),94.7% (active),90.4% (active),109% (active),98% (active),98.4% (active),47.8% (active),43.3% (inactive)
CC(C)(C)C(=O)/C(=C/c1ccncc1)n1cncn1,69.2% (active),55.3% (active),59.9% (active),48% (active),35.2% (active),42.6% (active),46.5% (active),69.2% (active),39.9% (active),63.3% (active)
Cc1ccc(/C=C2/SC(=S)N(CCCC(=O)Nc3ccc(O)cc3)C2=O)cc1,57% (active),12.8% (inactive),41.2% (inactive),3.55% (inactive),55% (active),6.39% (inactive),52.3% (active),-5.05% (inactive),43.6% (active),54.1% (active)
CC1CCC(C(C)C)C(OC(=O)Cn2c(-c3ccc(F)cc3)[n+](C)c3ccccc32)C1 (stereo not given),69.1% (active),45.8% (active),25.4% (inactive),38.6% (active),23.7% (inactive),108% (active),59.9% (active),93.7% (active),26.2% (inactive),34.6% (inactive)
O=C(NCCc1ccccc1)c1ccc2c(c1)OCCO2,41.6% (inactive),11.9% (inactive),-81.6% (inactive),0.41% (inactive),29.6% (active),-10.6% (inactive),42% (inactive),7.34% (inactive),44.1% (active),77.7% (active)
Cc1cc(C(=O)CN2C(=O)c3ccccc3S2(=O)=O)c(C)n1CC1CCCO1 (stereo not given),82.9% (active),62.8% (active),77.7% (active),60% (active),78.1% (active),81% (active),80.4% (active),68.2% (active),63.7% (active),93.7% (active)
CCN(CC)c1ccc(C(=C2C=CC(=[N+](CC)CC)C=C2)c2ccccc2)cc1,95.5% (active),95.9% (active),-95% (inactive),94.3% (active),97.7% (active),109% (active),99.1% (active),98.7% (active),98.3% (active),99.5% (active)
Cc1cc(C)c(C(=O)/C=C/c2cccc3ccccc23)c(=O)[nH]1,72.8% (active),56.7% (active),55.2% (active),63.5% (active),94% (active),110% (active),97.8% (active),94.3% (active),47.2% (active),65.3% (active)
COc1ccc2cc3c(N)nn(C(=O)c4ccccc4Cl)c3nc2c1,74.4% (active),64.5% (active),60.9% (active),62.6% (active),47.3% (active),75.6% (active),59.1% (active),81.6% (active),-12.1% (inactive),50% (active)
CC[C@@]1(O)C(=O)OCc2c1cc1n(c2=O)Cc2cc3c(N)cccc3nc2-1,91.8% (active),77.3% (active),58.2% (active),74.7% (active),84.6% (active),104% (active),92% (active),77.2% (active),30.5% (inactive),51.9% (active)
O=C(NC1CCCCC1)C(c1cccnc1)N(C(=O)CCl)c1ccccc1Cl (stereo not given),81.8% (active),64% (active),67.1% (active),59.1% (active),54.7% (active),70.4% (active),67.5% (active),64.8% (active),38.6% (active),55.5% (active)
COc1ccc2cc3c(N)nn(C(=O)c4ccccc4[N+](=O)[O-])c3nc2c1,76.5% (active),59.9% (active),64.8% (active),61.3% (active),44.6% (active),67.5% (active),46.9% (active),78% (active),3.64% (inactive),46.6% (active)
CCCCCCCC/C=C\CCCCCCCC(=O)NCCc1ccc(O)c(O)c1,22% (inactive),-11.3% (inactive),-70% (inactive),-11.4% (inactive),-4.3% (inactive),-29.9% (inactive),4.21% (inactive),-16.1% (inactive),1.26% (inactive),21% (inactive)

# Source: PubChem BioAssay
